# Screens from PubChem BioAssay.
# G9a inh = inhibitors of human histone lysine methyltransferase G9a; Q96KQ7; G9a H3K9 monomethylation, AlphaScreen, 2 h; Potency, µM (doses to about 102 µM), actives largely listed as inhibitors; 350,000 compounds, 8.8% hits; AID 504332; note: nearly all actives have a fitted effect of over 75% in size
#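 AlphaScreen read-out: biotin-H3K9 peptide (500 nM) methylation by 20 nM enzyme with 20 uM SAM, 2 h at room temperature after 15 min compound preincubation; anti-monomethyl H3K9 antibody plus donor/acceptor beads, 10 min dark.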
# JMJD2A Tudor inh = inhibitors of human JMJD2A Tudor domain | O75164 | Potency, µM (titrated, usually from 114 µM), hits mostly inhibitors | AlphaScreen JMJD2A-Tudor / H3K4me3 peptide binding | 390,000 compounds, 4.4% hits; note: nearly all actives have a fitted effect of over 50% in size
# BAZ2B inh = blocks human BAZ2B | AlphaScreen BAZ2B-H3K14Ac peptide displacement | Potency, µM (highest dose often 114 µM), usual class: inhibitors | 360,000 compounds, 4.4% hits; note: nearly all actives have a fitted effect of over 60% in size
#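 AlphaScreen luminescence quantifies BAZ2B engagement of H3K14Ac peptide; the protein and biotinylated peptide are both at 50 nM final, buffer PBS pH 7.4 with 0.01% Tween-20, all steps at room temperature.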
# HP1b chromo inh = blocks HP1-beta chromodomain binding to methylated histone tails; AlphaScreen HP1-beta / biotin-H3K9me3 peptide binding; P83916; Potency, µM (doses to about 114 µM), hits mostly inhibitors; 390,000 compounds, 0.56% hits; note: nearly all actives have a fitted effect of over 70% in size
#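 AlphaScreen: HP1-beta (50 nM) preformed 30 min with biotin-H3(1-18)K9me3 peptide (50 nM) in PBS pH 7.4, 0.01% Tween-20. Compound added for 30 min at RT, then streptavidin donor/nickel chelate acceptor beads (10 ug/mL) for 30 min.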
# TDP1 block = blocks human tyrosyl-DNA phosphodiesterase 1. recombinant TDP1, AlphaScreen DNA substrate cleavage. Potency, µM (titrated, usually from 130 µM), actives largely listed as inhibitors. 350,000 compounds, 0.28% hits; note: nearly all actives have a fitted effect of over 40% in size
# Target sequence (Q9NUW8 whole entry, looked up): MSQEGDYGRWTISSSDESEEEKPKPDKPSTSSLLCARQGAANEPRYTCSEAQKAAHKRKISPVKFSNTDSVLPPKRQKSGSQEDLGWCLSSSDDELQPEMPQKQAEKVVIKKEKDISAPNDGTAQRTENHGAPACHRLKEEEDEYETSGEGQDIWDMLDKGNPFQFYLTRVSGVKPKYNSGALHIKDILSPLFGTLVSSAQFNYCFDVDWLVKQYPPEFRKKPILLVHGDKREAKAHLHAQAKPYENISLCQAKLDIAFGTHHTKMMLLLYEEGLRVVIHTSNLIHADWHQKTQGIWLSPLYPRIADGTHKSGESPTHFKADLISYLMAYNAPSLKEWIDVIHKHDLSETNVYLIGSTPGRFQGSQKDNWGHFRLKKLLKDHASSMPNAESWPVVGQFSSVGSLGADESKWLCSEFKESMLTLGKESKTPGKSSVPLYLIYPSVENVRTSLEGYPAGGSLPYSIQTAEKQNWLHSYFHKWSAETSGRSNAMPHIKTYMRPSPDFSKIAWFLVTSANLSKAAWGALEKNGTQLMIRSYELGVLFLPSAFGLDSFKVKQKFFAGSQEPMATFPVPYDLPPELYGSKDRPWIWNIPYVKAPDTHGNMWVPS
#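 Recombinant E. coli-expressed Tdp1 (1 nM) preincubated with compound 15 min at RT, then 5'-biotin/3'-phosphotyrosine-FITC DNA substrate (15 nM) added for 5 min. AlphaScreen beads (10 ug/ml) added, 10 min RT; tyrosine-FITC cleavage read as signal loss.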
# Sfp PPTase inh = Sfp phosphopantetheinyl transferase inhibition | Biochemical Sfp PPTase activity, qHTS | Potency, µM, actives largely listed as inhibitors | 310,000 compounds, 3.5% hits | AID 1490;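 note: the enzyme is Sfp with the accession as filed and its product quenches rhodamine fluorescence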
#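 With Hepes-Na pH 7.6 buffer containing 10 mM MgCl2, Sfp (15 nM) modified BHQ-2-YbbR (12.5 uM) using rhodamine-CoA (5 uM). Two reads 30 minutes apart at 525/598 nm yielded each well's rate.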
# A number is an active result; . = inactive; ? = inconclusive; / = no result shown; [ ] = another dose, or the depositor's remark. An excerpt weighted towards active compounds, which were near 12% of everything screened. Calls come from the whole dose curve; as a rule, active = well fitted curve in the direction sought with a large enough effect; inconclusive = small, poorly fitted or top-dose-only effect, or another doubt; inactive = no such curve, though single readings can be large; an effect the other way counts as inactive or inconclusive.
SMILES,G9a inh,JMJD2A Tudor inh,BAZ2B inh,HP1b chromo inh,TDP1 block,Sfp PPTase inh
Cc1ccc(NS(=O)(=O)c2ccc3c(c2)N(C)CCO3)cc1,.[0.0925 µM],.,?,.,.,.
CC(=O)NN1C(=O)/C(=C\c2ccc(Br)o2)SC1=S,39.8µM,.,?,?,.,56.2µM
O=[N+]([O-])C1=CC=C2C(=NC3(CCCCC3)N2O)C1=NC1CCCCC1,/,?,3.2µM,13µM,.,.
CN=c1sc(C(=O)Nc2cccc(Cl)c2)cc(=O)n1C,.,45µM,.,.,.,.
O=C(O)/C=C/C(=O)Nc1ccc(Oc2ccc(NC(=O)/C=C/C(=O)O)cc2)cc1,?,/,50µM,/,.,.
CC(NCc1ccccc1)C1COc2ccccc2O1 (configuration not stated),31.6µM,3.16µM,?,.,.,.
COc1ccc(OCC(=O)NNC(=S)NC(=O)c2ccc(Br)o2)cc1,22µM,.,.,.,.,.
Cc1ccc(S(=O)(=O)CC(=O)Nc2sc3c(c2C(N)=O)CCCC3)cc1,.,.,.,.,.,/
CCOc1ccc(S(=O)(=O)N2CCC(C(=O)NCc3ccccn3)CC2)cc1,.,.,.,.,.,.
COC(=O)c1ccc(C(/C=C/[C@@H](C)C(=O)NCCc2c[nH]c3ccccc23)NC(=O)OCc2ccccc2)cc1 (some centres not stated),/,/,/,/,.,.
COCCNCCCCOc1ccc(Br)cc1C,5.6µM,1.1µM,50µM,?,.,.
COCCn1c(-c2ccc(OC)cc2)cnc1SCC(=O)Nc1cc(C)on1,79µM,.,.,.,.,.
O=C(CCN1C(=O)/C(=C/c2ccc(F)cc2)SC1=S)NCCc1cnc[nH]1,28µM,?,18µM,.,.,.
C/C=C/CSc1nc2c(c(=O)[nH]c(=O)n2C)n1Cc1ccc(C)cc1,4.5µM,.,.,.,.,?
Cc1ccccc1-n1c(SCC(=O)NC2CCS(=O)(=O)C2)nc2ccccc2c1=O (configuration not stated),50.1µM,.,.,.,.[0.505 µM],/
CNC(=O)COC(=O)c1cc(-c2ccco2)nc2ccccc12,10µM,20µM,50.1µM,44.7µM,/,28.2µM
Cc1ccc(CNC(=O)CCCCCn2c(=O)[nH]c3ccccc3c2=O)cc1,.,.,.,.,.,/
CN(C)N(C(=O)c1cc(-c2cccs2)nn1-c1ccccc1)C1CCS(=O)(=O)C1 (configuration not stated),17.8µM,.,.,.,.,/
O=C(CC1(CC2=NS(=O)(=O)c3ccccc3N2)CCCC1)NCCc1ccccc1,/,.,.,.,/,.
CCOC(=O)C1=C([Si](C)(C)C)c2ccccc2N(S(=O)(=O)C(F)(F)F)C1C(=O)OCC (configuration not stated),.,/,/,/,.,.
CCN(CC(=O)Nc1ccc(NC(C)=O)cc1)C(=O)CCCSc1nc2ccccc2[nH]1,50µM,.,.,.,/,/
COc1cc(Cn2ccnc2)c(OC)cc1Cn1ccnc1,?,.,79µM,.,.,.
CC(=O)c1cccc(-n2c(CCC(=O)O)ccc2-c2ccc(C)cc2)c1,.[2.33 µM],.,.,.,/,.
Cc1cccc(C2c3[nH]c4ccccc4c3CCN2Cc2cccn2-c2ncccn2)c1 (configuration not stated),/,50µM,32µM,?,.,.
COc1ccc(-c2nc3sc(CCNC(=O)C(=O)Nc4cc(F)ccc4F)c(C)n3n2)cc1,.,.,.,.,.,/
SMILES,G9a inh,JMJD2A Tudor inh,BAZ2B inh,HP1b chromo inh,TDP1 block,Sfp PPTase inh
CCOCCn1c(SCc2ccccc2)nc2c1c(=O)[nH]c(=O)n2C,.[12.7 µM],.,.,.,/,.
Cn1c(=O)[nH]c(=O)c2c1nc1n2CCN1c1ccccc1,.,.,.,.,.,/
Cc1noc(C)c1COc1ccc(C(=O)OCC(=O)NCCN2C(=O)CSC2=O)cc1,.,.,.,.,.,.
Cc1cc(C(F)(F)F)nn1Cc1n[nH]c(=S)n1-c1ccc(F)cc1,10µM,.,.,.,.,.
CCCC[n+]1ccn(-c2nc3ccccc3nc2[N-]S(=O)(=O)c2ccc(Cl)cc2)c1,/,?,?,.,.,.
COc1c(OC(C)=O)ccc(/C=C/c2ccc3cccc(OC)c3n2)c1[N+](=O)[O-],?,?,?,?,.,.
CCc1nnc(N/N=C/c2ccc(-c3ccc([N+](=O)[O-])cc3)o2)n1N,?,.,?,.,.,?
O=C(COc1ncnc2sccc12)N1CCN(C(=O)c2ccco2)CC1,50µM,?,?,.,/,.
O=C1CS/C(=N/N=C/c2ccncc2)N1,/,?,.,.,.,.
O=C(Cc1cccs1)NC1CC(=O)N(c2cccc(F)c2)C1 (configuration not stated),.,.,.,.,.,/
